# Source: PubChem BioAssay (NCATS)
# Results filed as inconclusive are left out. Entries that show only a call come without a potency. The source made the active and inactive calls. Calls come from the whole dose curve; as a rule, active = well fitted curve in the direction sought with a large enough effect; inconclusive = small, poorly fitted or top-dose-only effect, or another doubt; inactive = no such curve, though single readings can be large; an effect the other way counts as inactive or inconclusive.
# Experiments:
# [1] = qHTS of pediatric cancer cell lines to identify multiple opportunities for drug repurposing: Primary screen for LAN-5 cells (AID 1347100); note: potency is the fitted concentration of half-maximal effect
# In short: (§1)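 Cells (500-1,000/well) rested 5 h, then received compounds for 48 h; metabolically active cells were measured by CellTiter-Glo luminescence. Final concentrations spanned up to 46 µM (MIPE, 11-point) or 0.59 nM-46 µM (NPC, 8-point) in primary screens, 11-point in follow-ups.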
# [2] = qHTS of pediatric cancer cell lines to identify multiple opportunities for drug repurposing: Primary screen for Rh18 cells (AID 1347102); note: nearly all actives have a fitted effect of over 65% in size; note: potency is the fitted concentration of half-maximal effect
# In short: as §1
# [3] = qHTS of pediatric cancer cell lines to identify multiple opportunities for drug repurposing: Primary screen for RD cells (AID 1347104); note: nearly all actives have a fitted effect of over 55% in size; note: potency is the fitted concentration of half-maximal effect
# In short: (§2)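 Primary screen of approved and investigational compounds on cells in growth media at 37 degrees C, 5% CO2. MIPE set at 11-point and NPC set at 8-point dilutions; viability scored by ATP-based luminescence at 48 hours.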
# [4] = qHTS of pediatric cancer cell lines to identify multiple opportunities for drug repurposing: Primary screen for MG 63 (6-TG R) cells (AID 1347105); note: nearly all actives have a fitted effect of over 50% in size; note: potency is the fitted concentration of half-maximal effect
# In short: as §2
# [5] = qHTS of pediatric cancer cell lines to identify multiple opportunities for drug repurposing: Primary screen for control Hh wild type fibroblast cells (AID 1347106);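 note: series mostly up to about 46 µM; a drop in luminescence marks cytotoxicity and a rise apparent proliferation; nearly all actives have a fitted effect of over 55% in size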
# In short: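 Viability after 48 h compound treatment at 37C, 500-1,000 cells/well, read as ATP luminescence with CellTiter-Glo. Primary screens used 11-point (MIPE, 0.78 nM-46 µM) or 8-point (NPC, 0.59 nM-46 µM) final concentrations; follow-up screens used 11-point dilutions.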
# [6] = qHTS of pediatric cancer cell lines to identify multiple opportunities for drug repurposing: Primary screen for Rh30 cells (AID 1347107); note: series mostly up to about 46 µM; nearly all actives have a fitted effect of over 75% in size
# In short: as §1
# [7] = qHTS of pediatric cancer cell lines to identify multiple opportunities for drug repurposing: Primary screen for Rh41 cells (AID 1347108); note: nearly all actives have a fitted effect of over 70% in size; note: potency is the fitted concentration of half-maximal effect
# In short: as §2
# [8] = qHTS of pediatric cancer cell lines to identify multiple opportunities for drug repurposing: Primary screen for BT-12 cells (AID 1347101); note: nearly all actives have a fitted effect of over 25% in size; note: potency is the fitted concentration of half-maximal effect
# In short: as §1
# [9] = qHTS of pediatric cancer cell lines to identify multiple opportunities for drug repurposing: Primary screen for OHS-50 cells (AID 1347103); note: nearly all actives have a fitted effect of over 40% in size; note: potency is the fitted concentration of half-maximal effect
# In short: as §1
# [10] = qHTS of pediatric cancer cell lines to identify multiple opportunities for drug repurposing: Confirmatory screen for NB1643 cells (AID 1347109); note: nearly all actives have a fitted effect of over 45% in size
# In short: as §1
SMILES,Potency [1],Potency [2],Potency [3],Potency [4],outcome [5],outcome [6],Potency [7],Potency [8],Potency [9],Potency [10]
O=C(CCCN1CCN(c2ccccn2)CC1)c1ccc(F)cc1,inactive,inactive,inactive,inactive,inactive,inactive,inactive,,,
CN1CCCCC1CCN1c2ccccc2Sc2ccc(S(C)=O)cc21 (centres undefined),inactive,,inactive,inactive,inactive,inactive,inactive,inactive,,
COCCOC(=O)C1=C(C)NC(C)=C(C(=O)OC/C=C/c2ccccc2)C1c1cccc([N+](=O)[O-])c1 (centres undefined),,inactive,,,inactive,inactive,,,19.5 µM (active),
CC(=O)O[C@@]12CO[C@@H]1C[C@H](O)[C@@]1(C)C(=O)[C@H](O)C3=C(C)[C@@H](OC(=O)[C@H](O)[C@@H](NC(=O)OC(C)(C)C)c4ccccc4)C[C@@](O)([C@@H](OC(=O)c4ccccc4)[C@H]21)C3(C)C,,inactive,,,inactive,inactive,,,0.0031 µM (active),
CCN(CC)CCSC(=O)C(c1ccccc1)c1ccccc1,,inactive,inactive,inactive,,inactive,,inactive,,
Cc1ccc2nc(N)[nH]c(=O)c2c1Sc1ccncc1,,inactive,,,inactive,,,,,inactive
NC1[C@H]2CN(c3nc4c(cc3F)c(=O)c(C(=O)O)cn4-c3ccc(F)cc3F)C[C@@H]12 (some centres undefined),,inactive,,,,inactive,,,inactive,
Cc1cc(C(C#N)c2ccc(Cl)cc2)c(Cl)cc1NC(=O)c1cc(I)cc(I)c1O (centres undefined),,inactive,,,inactive,,inactive,,30.9 µM (active),
CCN(CC)CCNC(=O)c1c(C)[nH]c(/C=C2\C(=O)Nc3ccc(F)cc32)c1C,11.9 µM (active),,15 µM (active),21.1 µM (active),,,21.1 µM (active),21.9 µM (active),1.23 µM (active),
CN(C)CCCN1c2ccccc2Sc2ccc(Cl)cc21,,,,,inactive,inactive,,,27.6 µM (active),
OCc1cc(C(O)CNCCCCCCOCCCCc2ccccc2)ccc1O (centres undefined),inactive,,,inactive,inactive,inactive,inactive,,19.5 µM (active),
CS(=O)(=O)c1ccc([C@@H](O)[C@@H](CF)NC(=O)C(Cl)Cl)cc1,inactive,inactive,inactive,,inactive,inactive,inactive,,inactive,
CN(C)CCC=C1c2ccccc2CCc2ccccc21,,,,inactive,inactive,inactive,inactive,,,
CCCCOC(=O)c1ccc(O)cc1,inactive,inactive,inactive,,,inactive,inactive,,,
CNCCC(Oc1ccc(C(F)(F)F)cc1)c1ccccc1 (centres undefined),inactive,,,16.8 µM (active),,inactive,,,27.6 µM (active),
CNCCCC1c2ccccc2C=Cc2ccccc21,,,26.6 µM (active),,inactive,inactive,inactive,,21.9 µM (active),
CN(C)CCCN1c2ccccc2CCc2ccccc21,inactive,,,inactive,inactive,inactive,inactive,,27.6 µM (active),
CCN(CC)CCOC(=O)C1(C2CCCCC2)CCCCC1,inactive,inactive,inactive,inactive,inactive,inactive,inactive,,,
O=C1Nc2ccc(Cl)cc2[C@@](C#CC2CC2)(C(F)(F)F)O1,inactive,inactive,inactive,,,inactive,inactive,,27.6 µM (active),

SMILES,Potency [1],Potency [2],Potency [3],Potency [4],outcome [5],outcome [6],Potency [7],Potency [8],Potency [9],Potency [10]
Oc1ccc(C(O)CNCCCCCCNCC(O)c2ccc(O)c(O)c2)cc1O (centres undefined),,inactive,inactive,,inactive,inactive,inactive,inactive,inactive,
CSc1ccc2c(c1)N(CCC1CCCCN1C)c1ccccc1S2 (centres undefined),,16.8 µM (active),26.6 µM (active),,inactive,,,24.6 µM (active),17.4 µM (active),
c1ccc2c(CC3=NCCN3)cccc2c1,inactive,inactive,inactive,inactive,inactive,inactive,inactive,,,
Cc1c(O)cccc1C(=O)N[C@@H](CSc1ccccc1)[C@H](O)CN1C[C@H]2CCCC[C@H]2C[C@H]1C(=O)NC(C)(C)C,,,23.7 µM (active),,inactive,inactive,,,24.6 µM (active),
CC[N+](CC)(CC)CCOc1ccc(/C=C/c2ccccc2)cc1,,7.5 µM (active),15 µM (active),,,,,3.47 µM (active),3.47 µM (active),
CC(CN(C)C)CN1c2ccccc2CCc2ccccc21 (centres undefined),inactive,,,inactive,inactive,inactive,inactive,,17.4 µM (active),
C[C@]12CC[C@@H]3c4ccc(O)cc4CC[C@H]3[C@@H]1CC[C@@H]2OC(=O)CCC1CCCC1,,inactive,,,inactive,inactive,inactive,,27.6 µM (active),
O=C(O)COc1nn(Cc2ccccc2)c2ccccc12,inactive,,inactive,inactive,inactive,inactive,inactive,inactive,inactive,
CNCC(O)c1ccc(O)c(O)c1 (centres undefined),inactive,,inactive,inactive,inactive,,inactive,inactive,inactive,
CC(O)COc1ccccc1 (centres undefined),inactive,,inactive,inactive,inactive,inactive,,inactive,inactive,
OCCN1CCN(CCCN2c3ccccc3Sc3ccc(Cl)cc32)CC1,23.7 µM (active),,,,,,,,24.6 µM (active),
COc1ccc2cc1Oc1ccc(cc1)C[C@H]1c3c(cc4c(c3Oc3cc5c(cc3OC)CCN(C)[C@@H]5C2)OCO4)CCN1C,,,23.7 µM (active),,,inactive,,24.6 µM (active),15.5 µM (active),
O=C(O)[C@H](O)c1ccccc1,inactive,,inactive,inactive,inactive,inactive,inactive,inactive,,
NC(=O)N/N=C/c1ccc([N+](=O)[O-])o1,inactive,inactive,inactive,inactive,inactive,inactive,inactive,,inactive,
CCN(CC)CCCC(C)Nc1c2ccc(Cl)cc2nc2ccc(OC)cc12 (centres undefined),,,23.7 µM (active),,inactive,,,,17.4 µM (active),
CCCCN(CCCC)CC(O)c1cc(Cl)cc2c1-c1ccc(Cl)cc1/C2=C/c1ccc(Cl)cc1 (centres undefined),,21.1 µM (active),,inactive,inactive,inactive,inactive,,,
CC(CN1c2ccccc2Sc2ccccc21)N(C)C (centres undefined),inactive,,,inactive,inactive,inactive,,,,
CCCc1c(OCCCCc2nn[nH]n2)ccc(C(C)=O)c1O,,inactive,inactive,inactive,,inactive,inactive,inactive,inactive,
CSc1ccc2c(c1)C(N1CCN(C)CC1)Cc1ccccc1S2 (centres undefined),,,,,,inactive,inactive,,27.6 µM (active),
